25 compounds from PubChem BioAssay AID1359 (The Scripps Research Institute Molecular Screening Center, 2008) can be followed below.

Values joined by “and” are separate entries in the source; they are usually repeats but may differ in a detail not shown here. Equal values may be shown once. In all, about 220,000 compounds went through this assay and about 970 (0.44%) were called active. Shown is part of a subset that was picked to be rich in actives. Values without a mark were called inactive. Rule as the data show it: active = activation above about 27%; inactive = the rest.

The target in this assay is Neuropeptide Y receptor type 2 (Homo sapiens) (UniProt P49146). The assay can be described thus: human Y2 receptor positive modulation or activation – cell-based, primary screen (AID 1359).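 Also: cells stimulated with NPY near EC25 plus isoproterenol at EC100; 0% = vehicle plus submaximal agonist and 100% = vehicle plus saturating agonist.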 To be noted: cells expressing NPY-Y2, potentiator/agonist read-out; at 3.6 µM; active compounds read high.
Sequence of Neuropeptide Y receptor type 2 (Homo sapiens) (P49146 whole entry, looked up): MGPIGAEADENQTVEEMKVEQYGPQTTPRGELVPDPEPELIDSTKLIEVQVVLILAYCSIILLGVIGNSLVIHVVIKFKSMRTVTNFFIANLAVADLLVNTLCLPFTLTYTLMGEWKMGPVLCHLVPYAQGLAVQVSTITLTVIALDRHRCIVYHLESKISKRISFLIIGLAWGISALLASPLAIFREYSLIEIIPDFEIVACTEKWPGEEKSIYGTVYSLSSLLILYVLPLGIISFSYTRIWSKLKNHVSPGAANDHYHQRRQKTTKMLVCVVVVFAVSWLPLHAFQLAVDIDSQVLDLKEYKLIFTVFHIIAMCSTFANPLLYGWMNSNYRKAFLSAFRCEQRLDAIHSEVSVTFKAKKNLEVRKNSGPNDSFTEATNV
For `Cc1cccc(-c2nc3c(c(SCC(=O)N4CCOCC4)n2)CCCC3)c1`, the activation is -7.06%.

As for `COc1ccc(OCc2cn3c(C)cc(C)nc3n2)cc1`, the activation is 1.94%.

`C=CCn1c(SCc2cccc(F)c2)nc2cc(C(=O)N3CCC(C(N)=O)CC3)ccc2c1=O`: the activation is 8.55%.

In the case of `C#CCOCCOCCOCCNc1nc(N2CCN(C(=O)[C@H](CCC(=O)O)n3cc(C(N)CO)nn3)CC2)nc(N2CCN(C(=O)[C@H](Cc3ccc(O)cc3)n3cc(C(N)[C@H](C)CC)nn3)CC2)n1` (stereo not given in full), the activation is -0.84%.

As for `CCOC(=O)Cc1cc(=O)[nH]c(/N=C(\N)Nc2ccc(OC)cc2)n1`, the activation is -5.89%.

As for `CCc1c(C)sc(NC(=O)c2cccs2)c1C(N)=O`, the activation is 18%.

Take `O=C(N1CCCCC1)N1CCN(C(=O)N2CCCCC2)CC1`: the activation is -11.1%.

`COc1ccc(C)cc1NC(=O)Nc1ccccc1SC`: the activation was -22.3%.

`CC(=O)C1C(c2ccc(Cl)cc2)NC(=O)NC1(O)C(F)(F)F` (stereo not given): the activation was -6.52%.

Consider `CCOC12CC(C)(C)CC(C)(CC3=C1C(=O)CC(C)(C)C3)C2` (stereo not given), for which the activation was -1.87%.

`CN(C)CCCN(C(=O)COc1ccccc1)c1nc2c(Cl)cccc2s1`: the activation was -2.96%.

As for `CCC(=O)c1ccc(N2CCN(C(=O)c3cc([N+](=O)[O-])ccc3F)CC2)c(F)c1`, the activation was -2.53%.

In the case of `CC1CCc2sc(C(=O)N/N=C/C3CCCCC3)cc2C1` (stereo not given), the activation is 4.14%.

For `CC(=O)c1ccc2c(c1)OCCOCCOc1ccc(C(C)=O)cc1OCCOCCO2`, the activation was 43.3% (active).

In the case of `COc1ccccc1N1CCN(C(=O)CSc2ncnc3c2cnn3-c2ccc(C)c(C)c2)CC1`, the activation was -4.38%.

`Cc1ccc(CCNC(=O)C2CCN(S(=O)(=O)N3CCCC3)CC2)cc1`: the activation was 104% (active).

As for `COc1ccc(C(C[N+](=O)[O-])n2nc(C)cc2C)cc1` (stereo not given), the activation is 12.3%.

For the compound `CC(C)OCCCNC(=S)N1CCC(C(=O)c2ccc3c(c2)OCCO3)CC1`, the activation is -6.61%.

`Cc1ccc(-c2c[n+](=O)c3c(n2[O-])CCC3)cc1`: the activation is -8.75%.

In the case of `COc1ccc2[nH]c3ccc(OC)cc3c2c1`, the activation was 65.6% (active).

In the case of `Cc1cccc(NC(=O)C(C)N2C(=O)C3C4CC(C(Br)C4Br)C3C2=O)c1` (stereo not given), the activation was 33.6% (active).

As for `COc1ccccc1OCCNCC(O)COc1cccc2[nH]c3ccccc3c12` (stereo not given), the activation is 99.4% (active) and 97.9% (active).

For the compound `Cc1ccc(NC(=O)O/N=C/c2cccc([N+](=O)[O-])c2)cc1`, the activation is -2.02%.

Turning to `O=C(Nc1cccc(S(=O)(=O)N2CCCCC2)c1)c1ccc2c(c1)OCO2`, the activation is 1.87%.

With `Cc1ccc(Nc2nc(CSc3nnc(-c4ccncc4)n3-c3ccccc3C)cs2)cc1`, the activation is 2.6%.
